Records with an inconclusive call do not appear. Entries that show only a call come without a potency. Values without a mark were called inactive. Active and inactive are the calls of the source. Calls follow the shape of the dose curve; as a rule, active = well fitted curve in the direction sought with a large enough effect; inconclusive = small, poorly fitted or top-dose-only effect, or another doubt; inactive = no such curve, though single readings can be large; an effect the other way counts as inactive or inconclusive.
Key:
[1] = Viability qHTS for spleen associated tyrosine kinase inhibitor (SYKi) naive MV4-11 cells (AID 1963823); conditions: MV4-11 AML viability, CellTiter-Glo luminescence, 72 h; series mostly up to 45 µM; also: nearly all actives have a fitted effect of over 40% in size
Method in brief: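 Compounds were dispensed acoustically onto plates, MV4-11 cells (SYKi-naive) added at 500 per well, and plates incubated 72 hr at 37 C. CellTiter-Glo was added and luminescence measured after 10 min.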

[2] = Viability qHTS for spleen associated tyrosine kinase inhibitor (SYKi) drug resistant MV4-11 cells (AID 1963824); conditions: SYKi-resistant MV4-11 viability, CellTiter-Glo, 72 h; series mostly up to 45 µM; also: nearly all actives have a fitted effect of over 35% in size
Method in brief: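 CellTiter-Glo luminescence, read 10 min after reagent addition, reports viability after a 72 hr compound exposure. Cells are an MV4-11 line made resistant to SYK inhibition, seeded at 500 per well onto compound-containing plates.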

[3] = Quantitative highthroughput screen to assess conditional lethalithy of NOMO1 cells grown in RPMI1640 with untreated serum (RPMI+s) (AID 1963876); conditions: NOMO1 AML cells in RPMI+serum, CellTiter-Glo viability, 48 h; series mostly up to 45.8 µM; also: nearly all actives have a fitted effect of over 35% in size
Method in brief: (§1)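 Each medium arm—HPLM with 10% dialyzed FBS, or RPMI1640 with 5 mM glucose and 10% untreated or dialyzed FBS—was screened against an 11-point, 3-fold compound titration for 48 h at 37 °C, with CellTiter-Glo luminescence as endpoint.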

[4] = Quantitative highthroughput screen to assess conditional lethalithy of NOMO1 cells grown in RPMI1640 with dialyzed fetal bovine serum (RPMI+ds) (AID 1963877); conditions: NOMO1 in RPMI+dialyzed FBS viability, ATP luminescence, 48 h; series mostly up to 45.8 µM; also: nearly all actives have a fitted effect of over 30% in size
Method in brief: as §1

[5] = Quantitative highthroughput screen to assess conditional lethalithy of NOMO1 cells grown in Human Plasma-Like Medium with dialyzed fetal bovine serum (HPLM+ds) (AID 1963878); conditions: NOMO1 AML cells in HPLM+ds, CellTiter-Glo viability, 48 h; series mostly up to 45.8 µM; also: nearly all actives have a fitted effect of over 35% in size
Method in brief: as §1

[6] = Quantitative highthroughput screen to assess conditional lethalithy of P12 Ichikawa cells grown in Human Plasma-Like Medium with dialyzed fetal bovine serum (HPLM+ds) (AID 1963879); conditions: ATP luminescence, 48 h; Potency: viability; series mostly up to 45.8 µM; also: nearly all actives have a fitted effect of over 35% in size
Method in brief: as §1

[7] = Quantitative highthroughput screen to assess conditional lethalithy of P12 Ichikawa cells grown in RPMI1640 with dialyzed fetal bovine serum (RPMI+ds) (AID 1963880); conditions: ATP luminescence, 48 h; Potency: P12-Ichikawa viability; series mostly up to 45.8 µM; also: nearly all actives have a fitted effect of over 35% in size
Method in brief: as §1

[8] = Quantitative highthroughput screen to assess conditional lethalithy of P12 Ichikawa cells grown in RPMI1640 with untreated serum (RPMI+s) (AID 1963881); conditions: ATP luminescence, 48 h; Potency: viability; series mostly up to 45.8 µM; also: nearly all actives have a fitted effect of over 35% in size
Method in brief: as §1

[9] = Quantitative highthroughput screen to assess conditional lethalithy of SEM cells grown in Human Plasma-Like Medium with dialyzed fetal bovine serum (HPLM+ds) (AID 1963882); conditions: SEM B-ALL cells in HPLM+ds, CellTiter-Glo viability, 48 h; series mostly up to 45.8 µM; also: nearly all actives have a fitted effect of over 35% in size
Method in brief: as §1

[10] = Quantitative highthroughput screen to assess conditional lethalithy of SEM cells grown in RPMI1640 with unreated serum (RPMI+s) (AID 1963883); conditions: SEM B-ALL cells, CellTiter-Glo viability, 48 h; series mostly up to 45.8 µM; also: nearly all actives have a fitted effect of over 35% in size
Method in brief: as §1

[11] = Quantitative highthroughput screen to assess conditional lethalithy of SEM cells grown in RPMI1640 with dialyzed fetal bovine serum (RPMI+ds) (AID 1963884); conditions: SEM B-ALL cells, RPMI+dialyzed FBS, CellTiter-Glo viability, 48 h; series mostly up to 45.8 µM; also: nearly all actives have a fitted effect of over 35% in size
Method in brief: as §1

[12] = Cellular viability qHTS for adrenocortical cancer (ACC) cell line SW-13 (AID 1963989); conditions: SW-13 ACC cells viability, CellTiter-Glo, 48 h; activity (max response): stronger effect = lower value; also: nearly all actives have a fitted effect of over 65% in size;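 as to activity (max response): cells grown in serum-free medium with ITS supplement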
Method in brief: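 SW-13 cells in ITS-supplemented serum-free DMEM were plated overnight, then exposed for 48 h at 37C to compound titrations (up to 46 uM final). Viability was read by CellTiter-Glo luminescence; four-parameter logistic fits gave IC50 and efficacy.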

[13] = Cellular viability qHTS for adrenocortical cancer (ACC) cell line NCI-H295R (AID 1963990); conditions: CellTiter-Glo ATP luminescence, 48 h; series mostly up to 46.1 µM; also: nearly all actives have a fitted effect of over 60% in size
Method in brief: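 Luminescent ATP read-out (CellTiter-Glo, 20 min RT) after 48 h drug exposure of NCI-H295R cells; a titration up to 46 uM final. Data normalized to doxorubicin (100% inhibition) and DMSO (0%); 4-parameter fit gives IC50, max response.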
Potency is read from the fitted curve at half-maximal effect.

SMILES | Potency [1] | Potency [2] | Potency [3] | Potency [4] | Potency [5] | Potency [6] | Potency [7] | Potency [8] | Potency [9] | Potency [10] | Potency [11] | Potency [12] | Potency [13] | activity (max response) [12] [%]
CCOc1ccccc1OCCNC(C)Cc1ccc(OC)c(S(N)(=O)=O)c1 (stereo not drawn) | inactive | inactive | inactive | inactive | inactive | inactive | inactive | inactive | inactive | inactive | inactive |  |  | 
CC(=O)NC1=NN(C(C)=O)C(C)(c2ccccc2)S1 (stereo not drawn) | 1.84 µM (active) | 2.59 µM (active) |  |  |  |  |  |  |  |  |  |  |  | 
COc1cc([C@@H]2c3cc4c(cc3[C@@H](O[C@@H]3O[C@@H]5CO[C@@H](C)O[C@@H]5[C@H](O)[C@@H]3O)[C@H]3COC(=O)[C@H]23)OCO4)cc(OC)c1O | 0.59 µM (active) | 0.525 µM (active) | 2.09 µM (active) | 2.35 µM (active) | 1.87 µM (active) | 935 nM (active) | 833 nM (active) | 662 nM (active) | 526 nM (active) | 132 nM (active) | 166 nM (active) | 11.2 µM (active) | 20 µM (active) | 
Fc1ccccc1CNCc1ccc(-c2ccnc3[nH]ccc23)cc1 | 5.17 µM (active) | 9.2 µM (active) |  |  |  |  |  |  |  |  |  |  |  | 
NC[C@H]1O[C@H](O[C@@H]2[C@@H](O)[C@@H](O[C@H]3O[C@H](CO)[C@@H](O)[C@H](N)[C@@H]3O)[C@H](N)C[C@@H]2N)[C@H](O)[C@@H](O)[C@H]1O | 1.05 µM (active) | inactive | inactive | inactive | inactive | inactive | inactive | inactive | inactive | inactive | inactive |  | inactive | 12.9
NC(=O)c1ccc(OCC2NC(=O)C3CCCN3C2=O)cc1 (stereo not drawn) | inactive | inactive |  |  |  |  |  |  |  |  |  |  |  | 
